# This excerpt belongs to a sample that is enriched for hits.
# TTR transcr act: TTR transcription activation, primary screen; SH-SY5Y TTR promoter Gaussia luciferase, luminescence; 100% = recombinant luciferase protein wells; activation, % at 16.7 µM; 1.3% of 92,000 active;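 active = activation above the mean of all tested compounds plus 3 SD, cut at about 9.5% in these data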;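 also: cells exposed to compounds for one day before reading; 0% = median of all test compound wells on the plate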
# TTR inh HuH7: counter-screen for TTR activators: TTR transcription inhibitors in HuH7 cells. shares compounds with TTR transcr act. HuH7 TTR promoter-Gaussia luciferase reporter, luminescence. inhibition, % at 16.7 µM. 4% of 1,100 active;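 active = average inhibition above the solvent-only control wells' mean plus 3 SD, cut at about 15% in these data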;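 also: 0% = cells with DMSO only and 100% = cells with inhibitor control FD; inhibitors lower well luminescence so higher value means more inhibition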
# TTR act confirm: human TTR transcription activation, confirmation. SHSY5Y TTR promoter Gaussia luciferase, luminescence; 100% = purified Lucia enzyme wells, no cells. AID 1117280. activation, % at 16.7 µM. shares compounds with TTR transcr act. 1,100 tested, under 10 active;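 active = mean activation above a set limit taken from the earlier primary screen, cut at about 11% in these data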;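 also: 0% = DMSO-treated cells and 100% = recombinant Lucia luciferase without cells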
# Numbers without * were called inactive.
SMILES,TTR transcr act,others
CC(OC(=O)COc1ccccc1)C(=O)NC1CCCC1 (configuration not stated),-0.7,
CN1C(=O)/C(=C/C=C2\SCCN2C)N(C)C1=S,-1.8,
Cc1nc2ccccc2n1S(=O)(=O)c1ccc(Br)cc1,6.8,
CCOc1ccccc1CNCC1CCCO1 (configuration not stated),0.9,
CCC1=NN(C(=O)Cc2ccccc2)C(O)(c2ccncc2)C1 (configuration not stated),-0.7,
COc1cc(-c2ccc(NC(C)=O)c(OC)c2)ccc1NC(C)=O,-0.9,
COC(=O)c1ccc2c(=O)n(CCN3CCOCC3)c(SCC(=O)Nc3ccc(C)cc3)nc2c1,0.0,
O=C(/C=C1\NC2(CCCC2)Cc2ccccc21)C(=O)N/N=C/c1ccc(O)c(O)c1,-2.2,
Cc1ccc(NC(=O)NCc2ccc3c(c2)OCO3)c(C)c1,0.2,
CCNc1ncnc2c1cnn2C1CCCO1 (configuration not stated),10.3*,TTR inh HuH7=-8.1;TTR act confirm=1.1
Cc1ccc(CNC(=O)c2ccc(N3CCC4(CC3)CC(c3ccccc3)=NO4)c(NC(=O)c3ccco3)c2)cc1,-1.0,
COc1cc2c(=O)n(CC3CCCO3)c(=O)n(CC(=O)Nc3ccc(F)cc3F)c2cc1OC (configuration not stated),0.4,
O=C(NCC1CCCO1)c1ccc2c(=O)n(-c3ccc(F)cc3)c(=S)[nH]c2c1 (configuration not stated),12.1*,TTR inh HuH7=-11.3;TTR act confirm=-0.6
CC1(c2nnnn2Cc2ccccc2)CCC(=O)N1CC(F)(F)F (configuration not stated),-0.6,
O=C(CCNC(=O)c1ccccc1)Nc1ccc(F)c(Cl)c1,3.2,
O=C1C(Cl)=C(NCCCN2CCOCC2)C(=O)N1CCc1ccccc1,69.5*,TTR inh HuH7=-2.7;TTR act confirm=-0.7
Cn1c(NC(=O)c2ccc(Cl)s2)cc(=O)n(C)c1=O,-0.8,
CCOC(=O)c1cn(Cc2ccccc2)nn1,0.5,
CC(=O)N1N=C(c2cccc([N+](=O)[O-])c2)OC1(C)CC(=O)Nc1ccccc1 (configuration not stated),5.6,
Cc1ccc(C(=O)O/N=C(\N)c2ccc(Br)cc2)cc1,1.4,
C[C@H]1CN([C@@H](C)CO)C(=O)CCCn2cc(nn2)CO[C@@H]1CN(C)S(=O)(=O)c1ccc(Cl)cc1,2.6,
O=C1CCCc2c1nc(-c1ccc([N+](=O)[O-])cc1)n2O,12.0*,TTR inh HuH7=1.8;TTR act confirm=-1.1
COc1cccc2c(=O)cc(C)n(CC(=O)Nc3ccc(Br)cc3)c12,5.6,
COC(=O)CN(C#N)c1nc(N(C)C)nc(N(C)C)n1,13.3*,TTR inh HuH7=-8.4;TTR act confirm=3.3
COC(=O)c1cc(C)nc(Sc2ccccc2NC(C)=O)n1,-0.2,
SMILES,TTR transcr act,others
O=C(NCc1ccco1)c1cc(S(=O)(=O)NC2CC2)ccc1Br,-1.1,
CC(=O)Cn1c(=O)c2c(nc3n2CCCN3Cc2ccccc2)n(C)c1=O,-1.3,
COc1ccc(C(=O)NCCCN(C)CCCNC(=O)c2ccc(OC)cc2)cc1,-1.1,
Cc1cc(C)n2nc(-c3cccc(Br)c3)cc2n1,0.1,
Cc1ccc(Cl)c(NC(=O)CSc2cccc[n+]2[O-])c1Cl,14.3*,TTR inh HuH7=-9.4;TTR act confirm=-0.1
CC1(c2nnnn2Cc2ccccc2)CCC(=O)N1CCc1c[nH]c2ccccc12 (configuration not stated),-0.6,
N/C(=N\N=C\c1ccc2c(c1)OCO2)c1nonc1N,-0.5,
Cc1ccc(N(CC(=O)N2CCN(C3CCCCC3)CC2)S(=O)(=O)c2cccnc2)cc1,0.5,
CCOCCCNC(=O)C(NC(=O)c1ccc(NC(C)=O)cc1)c1ccc(OC)cc1 (configuration not stated),4.1,
O=C(COc1ncnc2cc([N+](=O)[O-])ccc12)NC(=O)NC1CCCCC1,0.2,
COc1ccccc1CNC(=O)c1ccc2c(=O)n(CC3CCCO3)c(=S)[nH]c2c1 (configuration not stated),1.1,
CCOc1ccc(NC(=O)C2Cc3ccccc3CN2S(=O)(=O)CC)cc1 (configuration not stated),19.9*,TTR inh HuH7=-14.2;TTR act confirm=-0.4
O=C(CSc1cccc[n+]1[O-])Nc1cc2c(cc1Cl)C(=O)c1ccccc1C2=O,-1.9,
O=C(CN1C(=O)/C(=C/c2ccco2)SC1=S)Nc1ccc(O)c(C(=O)O)c1,-0.7,
Cc1ccc(/C=N\NC(=O)c2cncc(Br)c2)o1,2.0,
COc1cccc(NC(=S)N(Cc2cccc(Br)c2)CC2CCC(C(=O)O)CC2)c1 (configuration not stated),0.6,
CC1CCCCN1c1nnc(NC(=O)Cn2c(=O)oc3ccccc32)s1 (configuration not stated),19.3*,TTR inh HuH7=-15.7;TTR act confirm=-1.2
COc1ccc2nc(C(F)(F)Cl)c(C#N)c(N)c2c1,0.4,
CNC(=O)CN(c1cc(C)ccc1C)S(C)(=O)=O,0.0,
CSCC(=O)Nc1ccc(F)c(Cl)c1,0.0,
COc1nc(-c2ccccc2)ncc1S(=O)(=O)c1ccccc1,1.1,
CCc1nnc(NC(=O)c2cccc(S(=O)(=O)N3CCN(C(C)=O)CC3)c2)s1,-1.4,
O=C(c1cccs1)N1CCN=C1SCc1ccc(Cl)cc1,0.2,
CCc1cccc(NC(=S)N(CCN(C)C)C(C)c2ccncc2)c1 (configuration not stated),1.4,
COc1ccccc1NC(=O)Cn1c(=O)oc2cc(S(=O)(=O)N3CCCC3)ccc21,-1.0,
SMILES,TTR transcr act,others
CCOC(=O)/C(=C\c1ccc(C)cc1)NC(=O)c1ccccc1,3.5,
COc1ccccc1N1CCN(C(=O)C(Sc2ccccc2)c2ccccc2)CC1 (configuration not stated),-3.2,
COc1ccc(C2CC(c3cccs3)=NN2C(=S)Nc2ccccc2)cc1OC (configuration not stated),1.1,
COn1c(SCC(=O)N(C)C)nc2ccccc2c1=O,-0.6,
CCn1c(C)nc2cc(S(=O)(=O)N3CCCC3)ccc21,0.0,
COc1ccc(/C=C(\C#N)C(=O)Nc2cc(C)c(Cl)cc2OC)cc1O,12.5*,TTR inh HuH7=-3.6;TTR act confirm=-0.1
Cc1ccc(N(C(C)C(=O)O)S(=O)(=O)c2c(C)[nH]c(=O)[nH]c2=O)cc1 (configuration not stated),10.2*,TTR inh HuH7=-13.1;TTR act confirm=0.1
O=C(Cc1cccc(C(F)(F)F)c1)NCc1ccc(Cl)cc1,0.6,
CSc1nnnn1-c1ccc(C)c(Cl)c1,0.3,
CCCNC(=O)c1csc(Nc2cccc3ccccc23)n1,0.2,
C#CCOCCOCCOCCNc1nc(N2CCN(C(=O)[C@H](CO)n3cc([C@@H](N)C(C)C)nn3)CC2)nc(N2CCN(C(=O)[C@H](CCCCN)n3cc([C@@H](N)[C@H](C)CC)nn3)CC2)n1,18.6*,TTR inh HuH7=-4.3;TTR act confirm=0.8
O=C(NNC(=O)c1cnccn1)c1ccc(Cl)cc1,-2.3,
O=C1CSCC(=O)N1c1ccccc1,34.5*,TTR inh HuH7=-8.6;TTR act confirm=-0.3
CC(=O)Nc1ccc(S(=O)(=O)NCCCN2CCOCC2)cc1,0.5,
COc1ccccc1/C=N/Nc1cc(C)nc(N2CCOCC2)n1,-0.6,
COc1ccc(C(=O)NCCCc2ccccc2)cc1,-0.8,
CC(C)CN(C(=O)c1cccc(Cl)c1)c1c(N)n(CC(C)C)c(=O)[nH]c1=O,5.0,
CCc1ccc(S(=O)(=O)n2c(C)nc3ccccc32)cc1,3.2,
CC(C)Cc1nc(N2CCCCC2)c(C#N)c2c1CCC2,1.6,
